Measurements: PubChem BioAssay (NCATS)
Where “and” joins values, the source holds several entries; their conditions need not be identical. Equal values may be shown once. Inconclusive results are not listed. Entries that show only a call come without a potency. Calls of active or inactive are those of the source. Unless noted, the call rests on the fitted dose curve; in most records, active means well fitted curve in the direction sought with a large enough effect; inconclusive means small, poorly fitted or top-dose-only effect, or another doubt; inactive means no such curve, though single readings can be large; an effect the other way counts as inactive or inconclusive.

What was measured:
[1] = biological target: Cytochrome P450 2C9 (Homo sapiens) (UniProt P11712); experiment: Cytochrome P450 family 2 subfamily C member 9 (CYP2C9) small molecule antagonists: luciferase biochemical (cell-free) qHTS assay (AID 1645842; active means well fitted curve in the direction sought with a large enough effect in the repeat runs; an effect the other way counts as inactive or inconclusive; further: nearly all actives have a fitted effect of over 55% in size; further: potency means the concentration at half of the fitted maximal effect)
Outline: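 P450-Glo CYP2C9 system: proluciferin substrate with enzyme in mix containing 0.4% BSA, 10 min at room temperature, then NADPH regeneration solution added and incubated 1 h at 37C. Detection reagent stopped reaction; luminescence read after 20 min as RLU.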

[2] = Primary qHTS for inhibitors of nuclear receptor binding SET domain protein 2 (NSD2) in an isogenic RCH-ACV NSD2 p.E1099K mutant (9B) (AID 1645876); further: nearly all actives have a fitted effect of over 70% in size; further: potency means the concentration at half of the fitted maximal effect
[3] = Primary qHTS for inhibitors of nuclear receptor binding SET domain protein 2 (NSD2) in an RCH-ACV wild type WT cells (2C) (AID 1645877); further: nearly all actives have a fitted effect of over 70% in size; further: potency means the concentration at half of the fitted maximal effect
[4] = biological target: Glutathione peroxidase 1 (Homo sapiens) (UniProt P07203); experiment: Primary qHTS Assay for Inhibitors of Recombinant Selenoprotein Glutathione Peroxidase 1 (GPX1) (AID 1845191); further: nearly all actives have a fitted effect of over 65% in size; further: potency means the concentration at half of the fitted maximal effect
Outline: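 GPX1 10 nM, GR 100 nM, GSH 1 mM, NADPH 0.5 mM, CHP 0.5 mM (final). 30-min cpd preincubation, RT. Ex340/Em450 read t=0, t=15 min.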

[5] = biological target: Phospholipid hydroperoxide glutathione peroxidase GPX4 (Homo sapiens) (UniProt P36969); experiment: Primary qHTS Assay for Inhibitors of Recombinant Selenoprotein Glutathione Peroxidase 4 (GPX4) (AID 1845192); further: nearly all actives have a fitted effect of over 65% in size
Outline: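 qHTS, GR-coupled: GPX4 200 nM + cpd 30 min RT → GSH 1 mM, NADPH 0.5 mM, GR 100 nM → CHP 0.5 mM start; fluor 340/450 at t0 and t15 min; no-enzyme wells as control.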

[6] = biological target: Luciferin 4-monooxygenase (Photinus pyralis) (UniProt P08659); experiment: Primary firefly luciferase (FLuc) qHTS assay for identification of artifact compounds. (AID 1845220); further: nearly all actives have a fitted effect of over 60% in size
Outline: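 qHTS, 15 min compound preincubation with substrate (10 uM luciferin, 10 uM ATP) at RT, then 10 nM FLuc; 5 min; luminescence; % inhibition vs no-enzyme/DMSO controls, 4-parameter Hill fit.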

[7] = Primary fluorescence-based thiol-reactive (MSTI) qHTS assay for identification of artifact compounds. (AID 1845221);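 further: thiol-reactive compounds lower the probe fluorescence signal; nearly all actives have a fitted effect of over 65% in size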
Outline: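 In PBS pH 7.4 with 2% DMSO, each compound met 4 uM MSTI for one hour at ambient temperature, shielded from light, before fluorescence detection.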

[8] = test system: Nanoluciferase (engineered Oplophorus gracilirostris luciferase); experiment: Primary Nanoluciferase (NLuc) qHTS assay for identification of artifact compounds. (AID 1845222)
Outline: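 Luminescence read-out of secreted NLuc in S16 cell conditioned medium (1:55); compounds tested with 15 min RT preincubation, then Nano-Glo substrate 1:100, 5 min. % inhibition vs no-enzyme and DMSO controls, 4-parameter Hill fit.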

[9] = NCATS anti-infectives library activity on the primary C. elegans qHTS viability assay (AID 1745855; calls by dose curve)
Outline: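 Titration-based screen in worms: eggs hatched overnight in M9, L1 larvae fed TOP10 capsules in S medium with compound, incubated 21 °C for 7 days; fluorescent objects gated by size and intensity at days 0, 3 and 7.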

[10] = biological target: Catechol O-methyltransferase (Homo sapiens) (UniProt P21964); experiment: Confirmatory Screen for Target Class Profiling of Small Molecule Inhibitors of Methyltransferases (AID 1745852; calls by dose curve); details: MTase-Glo luminescence, SAH detection, recombinant enzyme; measured here: COMT max response; stronger effect = lower value
[11] = biological target: Guanidinoacetate N-methyltransferase (Homo sapiens) (UniProt Q14353); experiment: as above; details: activity change, negative = inhibition: at 57.3 µM (top of the series)
[12] = biological target: Nicotinamide N-methyltransferase (Homo sapiens) (UniProt P40261); experiment: as above; details: MTase-Glo luminescence, SAH detection, recombinant enzyme; measured here: NNMT max response; stronger effect = lower value
[13] = biological target: Phenylethanolamine N-methyltransferase (Homo sapiens) (UniProt P11086); experiment: as above; details: MTase-Glo luminescence, SAH detection, recombinant enzyme; measured here: PNMT max response; stronger effect = lower value
Sequence of Phenylethanolamine N-methyltransferase (Homo sapiens) (P11086 whole entry, looked up): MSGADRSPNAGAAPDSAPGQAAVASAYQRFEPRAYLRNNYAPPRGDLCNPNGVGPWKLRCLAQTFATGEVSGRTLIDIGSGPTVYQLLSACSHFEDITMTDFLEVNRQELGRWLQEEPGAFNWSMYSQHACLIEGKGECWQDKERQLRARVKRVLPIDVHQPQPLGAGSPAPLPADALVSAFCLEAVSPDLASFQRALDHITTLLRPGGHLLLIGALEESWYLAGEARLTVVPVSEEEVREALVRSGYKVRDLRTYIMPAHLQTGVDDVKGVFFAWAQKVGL

Sequence of Glutathione peroxidase 1 (Homo sapiens) (P07203 whole entry, looked up): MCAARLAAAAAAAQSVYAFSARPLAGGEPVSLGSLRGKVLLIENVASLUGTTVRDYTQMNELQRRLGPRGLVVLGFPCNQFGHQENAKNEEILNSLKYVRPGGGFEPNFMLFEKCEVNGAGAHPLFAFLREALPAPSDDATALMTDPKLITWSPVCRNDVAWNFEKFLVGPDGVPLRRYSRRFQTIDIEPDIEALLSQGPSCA
Sequence of Phospholipid hydroperoxide glutathione peroxidase GPX4 (Homo sapiens) (P36969 whole entry, looked up): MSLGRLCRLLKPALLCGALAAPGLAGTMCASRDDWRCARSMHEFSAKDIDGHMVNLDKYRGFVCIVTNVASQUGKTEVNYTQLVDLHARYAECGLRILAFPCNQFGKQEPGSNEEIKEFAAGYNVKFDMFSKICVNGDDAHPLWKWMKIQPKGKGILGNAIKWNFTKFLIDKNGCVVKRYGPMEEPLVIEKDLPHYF
Sequence of Nicotinamide N-methyltransferase (Homo sapiens) (P40261 whole entry, looked up): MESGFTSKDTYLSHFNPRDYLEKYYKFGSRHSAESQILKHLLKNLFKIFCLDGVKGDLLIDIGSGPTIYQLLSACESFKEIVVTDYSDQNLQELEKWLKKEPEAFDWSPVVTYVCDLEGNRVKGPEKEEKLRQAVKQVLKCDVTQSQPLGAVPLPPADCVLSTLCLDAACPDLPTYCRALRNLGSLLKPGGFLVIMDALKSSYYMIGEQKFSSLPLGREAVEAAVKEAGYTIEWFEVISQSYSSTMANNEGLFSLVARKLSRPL
Sequence of Cytochrome P450 2C9 (Homo sapiens) (P11712 whole entry, looked up): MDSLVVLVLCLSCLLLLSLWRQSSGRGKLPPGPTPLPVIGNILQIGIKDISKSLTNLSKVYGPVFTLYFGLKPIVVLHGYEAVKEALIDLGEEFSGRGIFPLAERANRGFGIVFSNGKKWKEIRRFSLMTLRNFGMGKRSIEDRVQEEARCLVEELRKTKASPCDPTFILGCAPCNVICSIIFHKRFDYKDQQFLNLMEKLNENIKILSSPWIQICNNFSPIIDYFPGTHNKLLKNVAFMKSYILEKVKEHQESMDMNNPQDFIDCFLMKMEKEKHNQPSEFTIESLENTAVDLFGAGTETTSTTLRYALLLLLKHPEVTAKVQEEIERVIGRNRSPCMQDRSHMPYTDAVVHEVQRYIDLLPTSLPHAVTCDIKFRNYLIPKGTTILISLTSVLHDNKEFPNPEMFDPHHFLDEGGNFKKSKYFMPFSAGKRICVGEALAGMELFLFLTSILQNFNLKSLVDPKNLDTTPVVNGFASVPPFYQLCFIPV
Sequence of Catechol O-methyltransferase (Homo sapiens) (P21964 whole entry, looked up): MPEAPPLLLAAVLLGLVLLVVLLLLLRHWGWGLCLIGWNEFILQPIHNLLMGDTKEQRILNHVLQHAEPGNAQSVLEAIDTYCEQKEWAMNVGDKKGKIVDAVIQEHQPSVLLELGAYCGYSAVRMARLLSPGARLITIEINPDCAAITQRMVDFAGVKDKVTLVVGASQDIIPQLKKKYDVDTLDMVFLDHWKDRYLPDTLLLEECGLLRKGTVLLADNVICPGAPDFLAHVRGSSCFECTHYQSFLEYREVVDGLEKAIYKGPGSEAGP

Compound | Potency [1] | Potency [2] | Potency [3] | Potency [4] | Potency [5] | Potency [6] | Potency [7] | outcome [8] | Potency [9] | activity [10] [%] | activity change, negative = inhibition [11] [%] | activity [12] [%] | activity [13] [%]
OCCNC1CCCc2c1[nH]c1ccc(-c3ccccc3)cc21 (configuration not stated) | 26.8 µM (active) | 11.8 µM (active) | 11.8 µM (active) | inactive | inactive | inactive | inactive | inactive | – | – | – | – | –
Cc1cc(O)c2c(c1)C(=O)c1cccc(O)c1C2=O | inactive | inactive | inactive | 8.17 µM (active) | inactive | – | – | – | inactive | – | – | – | –
C[C@@H](NCc1cc2ccccc2[nH]1)c1cccc2ccccc12 | 10.7 µM (active) | 16.6 µM (active) | 14.8 µM (active) | inactive | inactive | – | – | – | – | – | – | – | –
CC(C)C[C@H](NC(=O)CNC(=O)c1cc(Cl)ccc1Cl)B1OC(=O)CC(CC(=O)O)(C(=O)O)O1 (some centres not stated) | inactive | 0.186 µM (active) | 0.118 µM (active) | inactive | inactive | – | – | – | – | – | – | – | –
c1ccc2c(Oc3nc(Nc4ccc(N5CCOCC5)cc4)c4ncn(C5CCCCC5)c4n3)cccc2c1 | 4.77 µM (active) | inactive | inactive | inactive | inactive | inactive | – | inactive | – | 0.484 | -1.84 | -22.9 | -3.02
CCCCC(=O)O[C@]1(C(=O)CO)[C@@H](C)C[C@H]2[C@@H]3CCC4=CC(=O)C=C[C@]4(C)[C@@]3(F)[C@@H](O)C[C@@]21C | 15.5 µM (active) | inactive | 8.4 nM (active) and 33.2 nM (active) | inactive | inactive | – | – | – | – | – | – | – | –
c1cncc(CN2CCC(n3ncc4c(N5CCOCC5)nc(-c5ccc6[nH]ccc6c5)nc43)CC2)c1 | 1.9 µM (active) | 916 nM (active) and 833 nM (active) | 1.15 µM (active) and 1.05 µM (active) | inactive | inactive | inactive | inactive | inactive | – | – | – | – | –
CN1CCc2c(c3ccccc3n2Cc2ccc(C(=O)NO)cc2)C1 | inactive | 16.3 µM (active) and 18.6 µM (active) | 11.5 µM (active) and 16.6 µM (active) | inactive | inactive | inactive | – | inactive | – | 0 | -3.04 | -7.28 | -22.2
Oc1cc(-c2nc(-c3ccccc3)[nH]c2-c2ccncc2)ccc1Cl | 1.69 µM (active) | 11.8 µM (active) and 18.3 µM (active) | 13.2 µM (active) and 16.4 µM (active) | inactive | inactive | inactive | inactive | inactive | – | – | – | – | –
C=CC(=O)Nc1ccc2ncnc(Nc3ccc(OCc4cccc(F)c4)c(Cl)c3)c2c1 | 3.38 µM (active) | 7.28 µM (active) and 5.9 µM (active) | 8.17 µM (active) and 4.68 µM (active) | inactive | inactive | inactive | inactive | – | – | – | – | – | –
CCCCOc1ccc(C(=O)Nc2ccc(F)cc2F)cc1 | 7.56 µM (active) | inactive | inactive | inactive | inactive | inactive | inactive | inactive | – | – | – | – | –
Cc1cn([C@@H]2O[C@H](CO)[C@@H](O)[C@H]2F)c(=O)[nH]c1=O | inactive | inactive | inactive | – | – | – | – | – | – | – | – | – | –
Cc1cnc(Nc2ccc(N3CCN(C)CC3)cc2)nc1Nc1cccc(S(=O)(=O)NC(C)(C)C)c1 | inactive | 1.66 µM (active) | 1.86 µM (active) | inactive | – | – | – | – | – | 8.73 | -1.34 | -15.4 | 0.463
CC(C)Oc1ccc(C(=O)N[C@H](CNC(=O)CN(C)C)Cc2ccc(-c3cn4cccc([C@H](C)O)c4n3)cc2)cc1Cl | 10.7 µM (active) | 0.059 µM (active) | 0.059 µM (active) | inactive | – | – | – | – | – | – | – | – | –
CCOc1cc2c(c(F)c1OCC)C(=N)N(CC(=O)c1cc(N3CCOCC3)c(OC)c(C(C)(C)C)c1)C2 | 6.01 µM (active) | 23 µM (active) | 16.3 µM (active) | inactive | inactive | inactive | – | inactive | – | – | – | – | –
Oc1ccc([C@@H]2Oc3ccc(O)cc3[C@@H]3CCC[C@@H]32)cc1 | inactive | 8.33 µM (active) | 5.9 µM (active) | inactive | inactive | inactive | inactive | inactive | – | – | – | – | –
